The values below come from PubChem BioAssay (EPA / NIEHS).

Experiment [1] can be described thus: ATG_GLI_CIS: Attagene CIS-FACTORIAL HepG2 Assay for human Zinc Finger Protein GLI1 (AID 2282945). The note with it: HepG2, Attagene cis-factorial reporter mRNA, GLI element; actives raise or lower the signal. In short, it runs like this: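 Bidirectional curve fits relative to DMSO, using reporter mRNA levels from RT-PCR plus capillary electrophoresis. Cells were HepG2 transiently carrying cis-regulated reporter constructs, harvested 24 h after dosing.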

The nature of experiment [2]: ATG_GRE_CIS: Attagene CIS-FACTORIAL HepG2 Assay for human Glucocorticoid Response Elements (GRE) (AID 2282947). As to conditions: HepG2 GRE cis-reporter, Attagene multiplex mRNA; actives raise or lower the signal. In short, it runs like this:
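Multiplexed cis-reporter mRNA induction, HepG2, 24 h post-dose. RT-PCR, FAM-labelled, HpaI-digested amplicons by CE. Bidirectional fit vs DMSO.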

Experiment [3] in a line: ATG_M_32_CIS: Attagene CIS-FACTORIAL HepG2 Assay for M32 Transcription Factor (Internal Marker) (AID 2282949).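 Further: background control marker of the multiplexed CIS panel rather than a real target.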 The note with it: HepG2 Attagene cis-factorial M32 reporter, mRNA; actives raise or lower the signal. In short, it runs like this: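 Using DMSO as baseline, bidirectional curve fits were applied to reporter mRNA signals. These came from transiently transfected HepG2 cells exposed for 24 h, with RNA analysed by RT-PCR, FAM primer extension, HpaI digestion and CE.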

Experiment [4] in a line: ATG_M_06_CIS: Attagene CIS-FACTORIAL HepG2 Assay for M06 Transcription Factor (Internal Marker) (AID 2282950). As to conditions: HepG2 Attagene CIS-FACTORIAL M06 internal marker reporter; actives raise or lower the signal. The essentials:
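Steps: transfect HepG2 with multiplexed cis-element reporter constructs; dose chemical 24 h; extract RNA with DNase treatment; reverse-transcribe, PCR-amplify, 6-FAM label, HpaI digest; separate fragments by capillary electrophoresis. Activity fitted both directions versus DMSO.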

Experiment [5] deals with Hypoxia-inducible factor 1-alpha (Homo sapiens) (UniProt Q16665). Put plainly: ATG_HIF1a_CIS: Attagene CIS-FACTORIAL HepG2 Assay for human Hypoxia Inducible Factor 1 (HIF1A) (AID 2282951). The note with it: HepG2 Attagene cis-factorial HIF1a reporter transcription; actives raise or lower the signal. In short, it runs like this:
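HepG2, transient cis-reporter library, 24 h dosing. RNA → RT (oligo dT) → PCR → 6-FAM primer extension → HpaI → CE. Bidirectional curve fit vs DMSO.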

For experiment [6], the target named is Hepatocyte nuclear factor 6 (Homo sapiens) (UniProt Q9UBC0). The experiment can be described thus: ATG_HNF6_CIS: Attagene CIS-FACTORIAL HepG2 Assay for human Hepatocyte Nuclear Factor 6 (HNF6) (AID 2282952). As to conditions: HepG2 Attagene cis-factorial HNF6 reporter transcription; actives raise or lower the signal. In short, it runs like this: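 Using cis-element reporters in HepG2 liver cells, the assay tracks endogenous factor-driven transcription 24 h post-dosing. Signal comes from 6-FAM-labelled, HpaI-digested RT-PCR fragments, with gain or loss scored against DMSO.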
Chain of Hepatocyte nuclear factor 6 (Homo sapiens) (Q9UBC0 whole entry, looked up, the tested form may be a part): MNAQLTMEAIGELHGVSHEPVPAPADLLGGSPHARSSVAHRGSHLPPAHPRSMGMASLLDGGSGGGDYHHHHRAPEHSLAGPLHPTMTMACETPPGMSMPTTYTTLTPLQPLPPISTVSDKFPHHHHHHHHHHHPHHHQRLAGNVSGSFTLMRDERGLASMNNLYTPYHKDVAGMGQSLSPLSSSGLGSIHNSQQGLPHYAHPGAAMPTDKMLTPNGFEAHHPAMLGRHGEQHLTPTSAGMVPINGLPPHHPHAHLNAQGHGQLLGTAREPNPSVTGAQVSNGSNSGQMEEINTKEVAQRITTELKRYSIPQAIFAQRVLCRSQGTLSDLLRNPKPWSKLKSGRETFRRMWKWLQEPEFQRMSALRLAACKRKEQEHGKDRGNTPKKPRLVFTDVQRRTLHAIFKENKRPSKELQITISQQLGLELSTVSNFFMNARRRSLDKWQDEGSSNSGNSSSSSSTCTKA

Experiment [7] concerns the target Heat shock factor protein 1 (Homo sapiens) (UniProt Q00613). The experiment can be described thus: ATG_HSE_CIS: Attagene CIS-FACTORIAL HepG2 Assay for human Heat Shock Transcription Factor 1 (HSE) (AID 2282953). The note with it: HepG2 HSE cis-reporter, Attagene RNA transcription; actives raise or lower the signal. In short, it runs like this: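 Cells were transfected with cis-element-driven reporter constructs, dosed for 24 h, then total RNA was reverse-transcribed and reporter cDNA amplified, FAM-labelled and digested with HpaI. Fragments were resolved by capillary electrophoresis; gain or loss was fitted against DMSO.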

A short description of experiment [8]: ATG_MRE_CIS: Attagene CIS-FACTORIAL HepG2 Assay for human Metal Responsive Element (MRE) (AID 2282954). As to conditions: HepG2 MRE cis-reporter transcription, Attagene multiplex; actives raise or lower the signal. In short, it runs like this: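 Multiplexed cis-reporter assay in human HepG2 liver cells, 24 h incubation with test chemical. Reporter transcripts measured by RT-PCR and capillary electrophoresis; values from bidirectional curve fitting versus DMSO.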

A short description of experiment [9]: ATG_PXRE_CIS: Attagene CIS-FACTORIAL HepG2 Assay for human Pregnane X Receptor Element (PXRE) (AID 2282957). As to conditions: HepG2 Attagene CIS-FACTORIAL PXRE reporter, mRNA; actives raise or lower the signal. In short, it runs like this:
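Using HepG2 transfected with multiple reporter transcription units, endogenous factor-driven transcription was scored as reporter mRNA after 24 h exposure.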

Experiment [10] can be described thus: ATG_PPRE_CIS: Attagene CIS-FACTORIAL HepG2 Assay for human Peroxisome Proliferator-activated Response Element (PPRE) (AID 2282958). The note with it: HepG2 PPRE cis-element reporter, Attagene transcription factor profiling; actives raise or lower the signal. In short, it runs like this: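 Transcript-level reporter induction in transfected HepG2 cells after 24 h chemical exposure, quantified by fluorescence from RT-PCR products separated by capillary electrophoresis.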

The nature of experiment [11]: ATG_RORE_CIS: Attagene CIS-FACTORIAL HepG2 Assay for human RAR-related Orphan Receptor Element (RORE) (AID 2282959). The note with it: HepG2 Attagene cis-factorial RORE reporter, mRNA; actives raise or lower the signal. In short, it runs like this:
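Multiplexed reporter assay measuring mRNA induction from a cis promoter element in transiently transfected HepG2 cells after 24 h treatment. Detection via RT-PCR and capillary electrophoresis fluorescence; DMSO serves as baseline.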

The nature of experiment [12]: ATG_Sox_CIS: Attagene CIS-FACTORIAL HepG2 Assay for human SRY-box transcription factor (SOX) (AID 2282960). The note with it: HepG2 Attagene cis-factorial SOX reporter, mRNA; actives raise or lower the signal. In short, it runs like this: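 Cells were transfected with reporter constructs under cis-regulatory promoters, then exposed to chemicals for 24 h. Reporter transcripts were quantified by fluorescence after RT-PCR and capillary electrophoresis; activity was fitted in both directions against DMSO.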

In experiment [13] the target is Transcription factor Sp1 (Homo sapiens) (UniProt P08047). Put plainly: ATG_Sp1_CIS: Attagene CIS-FACTORIAL HepG2 Assay for human Specificity Protein 1 (Sp1) (AID 2282961). As to conditions: HepG2 Sp1 cis-reporter transcription, actives raise or lower the signal. The essentials: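 Measures mRNA induction of an Sp1-linked reporter in HepG2 cells 24 h post-dosing. Multiplexed reporters read by RT-PCR and capillary electrophoresis; DMSO serves as negative control and baseline.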
Chain of Transcription factor Sp1 (Homo sapiens) (P08047 whole entry, looked up): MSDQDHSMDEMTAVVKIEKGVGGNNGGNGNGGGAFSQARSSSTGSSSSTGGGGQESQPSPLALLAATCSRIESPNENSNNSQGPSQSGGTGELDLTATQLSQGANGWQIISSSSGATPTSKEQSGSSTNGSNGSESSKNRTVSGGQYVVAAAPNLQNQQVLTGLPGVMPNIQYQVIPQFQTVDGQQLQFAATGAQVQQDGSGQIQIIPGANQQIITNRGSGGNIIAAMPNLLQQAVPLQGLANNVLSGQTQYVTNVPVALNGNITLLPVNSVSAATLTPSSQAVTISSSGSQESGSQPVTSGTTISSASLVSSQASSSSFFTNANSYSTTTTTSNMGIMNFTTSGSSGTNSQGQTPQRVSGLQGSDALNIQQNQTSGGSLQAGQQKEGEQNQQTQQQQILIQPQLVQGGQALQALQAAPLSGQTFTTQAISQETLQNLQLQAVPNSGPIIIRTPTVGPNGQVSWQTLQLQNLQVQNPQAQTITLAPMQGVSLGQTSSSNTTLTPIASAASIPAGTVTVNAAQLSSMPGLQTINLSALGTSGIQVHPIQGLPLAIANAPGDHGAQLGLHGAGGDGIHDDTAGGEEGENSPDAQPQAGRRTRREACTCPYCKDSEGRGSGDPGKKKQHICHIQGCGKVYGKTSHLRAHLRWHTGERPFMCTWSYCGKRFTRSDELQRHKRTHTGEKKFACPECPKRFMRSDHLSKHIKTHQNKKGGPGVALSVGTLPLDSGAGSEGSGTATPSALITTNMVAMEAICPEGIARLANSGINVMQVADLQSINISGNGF

Experiment [14] in a line: ATG_SREBP_CIS: Attagene CIS-FACTORIAL HepG2 Assay for human Sterol Regulatory Element Binding (SREBP) (AID 2282962). The note with it: HepG2 Attagene cis-factorial SREBP reporter, mRNA; actives raise or lower the signal. The essentials:
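Readout: fluorescent reporter-transcript peaks resolved by capillary electrophoresis after RT-PCR. Cells were human HepG2 carrying transfected cis-promoter reporter constructs, dosed for 24 h. Gain or loss of signal was fitted against DMSO controls.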

Experiment [15] concerns the target Signal transducer and activator of transcription 3 (Homo sapiens) (UniProt P40763). The experiment can be described thus: ATG_STAT3_CIS: Attagene CIS-FACTORIAL HepG2 Assay for human Signal Transducer and Activator of Transcription 3 (STAT3) (AID 2282963). As to conditions: HepG2, Attagene cis-factorial STAT3 reporter transcription; actives raise or lower the signal. In short, it runs like this: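 Cis-factorial format: endogenous transcription factors in HepG2 drive transfected reporter units. After 24 h treatment, reporter RNA was reverse-transcribed, amplified, FAM-labelled and HpaI-digested before CE analysis; activity scored in both directions against DMSO.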

Experiment [16] is described as follows: ATG_TA_CIS: Attagene CIS-FACTORIAL HepG2 Assay for human TA Basal Promoter (AID 2282964). As to conditions: HepG2 Attagene CIS-factorial TA basal promoter reporter; actives raise or lower the signal. The essentials: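 Steps: transfect HepG2 with MRTUs; dose 24 h; isolate RNA, DNase-treat, reverse-transcribe; PCR and FAM-label reporter cDNA; digest with HpaI 2h at 37 C; run capillary electrophoresis. Activity fitted both directions against DMSO.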

Experiment [17] is described as follows: ATG_ISRE_CIS: Attagene CIS-FACTORIAL HepG2 Assay for human Interferon Regulatory Factor 1 (IRF1) binding to an Interferon-Stimulated Response Element (ISRE) (AID 2282948). As to conditions: HepG2 ISRE cis-reporter (Attagene), mRNA transcription readout; actives raise or lower the signal. In short, it runs like this:
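Read-out: fluorescent RT-PCR products resolved by capillary electrophoresis, reporting endogenous transcription factor activity via ISRE-driven reporter mRNA in transfected HepG2 cells dosed for 24 h; gain or loss fitted relative to DMSO.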

A short description of experiment [18]: ATG_PBREM_CIS: Attagene CIS-FACTORIAL HepG2 Assay for human Phenobarbital-responsive Enhancer Module (PBREM) (AID 2282955). As to conditions: HepG2 PBREM cis-reporter, Attagene multiplexed transcription; actives raise or lower the signal. The essentials: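 HepG2, transient MRTU transfection, 24 h dosing; RNA → oligo(dT) RT → PCR → 6-FAM extension → HpaI → CE. Bidirectional fit vs DMSO.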

The target of experiment [19] is Paired box protein Pax-6 (Homo sapiens) (UniProt P26367). Put plainly: ATG_Pax6_CIS: Attagene CIS-FACTORIAL HepG2 Assay for human Paired Box 6 (PAX6) (AID 2282956). As to conditions: HepG2 CIS-FACTORIAL PAX6 reporter transcription, RNA readout; actives raise or lower the signal. In short, it runs like this:
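Readout: reporter transcript fluorescence after RT-PCR and capillary electrophoresis. Cells: HepG2, transiently transfected with cis-regulated MRTUs. Exposure 24 h. Gain or loss of signal fitted bidirectionally relative to DMSO.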

Each structure is given as a SMILES string. Active and inactive are the calls of the source. How the source made its calls: active means hit-call score of the fitted dose curve at least 0.9, where 1 is the maximum; inactive means score below 0.9.

Chain of Hypoxia-inducible factor 1-alpha (Homo sapiens) (Q16665 whole entry, looked up): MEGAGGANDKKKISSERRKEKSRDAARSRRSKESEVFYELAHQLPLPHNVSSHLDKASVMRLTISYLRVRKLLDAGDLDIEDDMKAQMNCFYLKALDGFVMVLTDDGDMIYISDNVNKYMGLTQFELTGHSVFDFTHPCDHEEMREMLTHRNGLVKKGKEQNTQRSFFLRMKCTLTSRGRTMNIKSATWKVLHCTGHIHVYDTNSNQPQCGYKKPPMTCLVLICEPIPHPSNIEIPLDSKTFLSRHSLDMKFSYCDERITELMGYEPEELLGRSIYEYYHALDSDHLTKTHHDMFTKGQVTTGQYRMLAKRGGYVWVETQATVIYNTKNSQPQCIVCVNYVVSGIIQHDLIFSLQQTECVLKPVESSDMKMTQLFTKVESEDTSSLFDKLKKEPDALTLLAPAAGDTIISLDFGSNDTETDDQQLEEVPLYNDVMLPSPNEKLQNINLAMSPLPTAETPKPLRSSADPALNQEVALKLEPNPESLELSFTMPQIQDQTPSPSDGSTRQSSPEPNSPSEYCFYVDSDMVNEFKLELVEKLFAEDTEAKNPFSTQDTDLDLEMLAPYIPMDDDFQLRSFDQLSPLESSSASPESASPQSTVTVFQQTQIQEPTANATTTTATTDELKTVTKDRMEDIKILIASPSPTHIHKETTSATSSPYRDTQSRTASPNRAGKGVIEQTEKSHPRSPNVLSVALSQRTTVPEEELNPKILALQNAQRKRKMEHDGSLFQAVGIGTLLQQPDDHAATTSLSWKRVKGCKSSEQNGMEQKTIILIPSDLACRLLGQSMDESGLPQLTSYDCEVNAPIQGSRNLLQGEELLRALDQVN
Chain of Signal transducer and activator of transcription 3 (Homo sapiens) (P40763 whole entry, looked up): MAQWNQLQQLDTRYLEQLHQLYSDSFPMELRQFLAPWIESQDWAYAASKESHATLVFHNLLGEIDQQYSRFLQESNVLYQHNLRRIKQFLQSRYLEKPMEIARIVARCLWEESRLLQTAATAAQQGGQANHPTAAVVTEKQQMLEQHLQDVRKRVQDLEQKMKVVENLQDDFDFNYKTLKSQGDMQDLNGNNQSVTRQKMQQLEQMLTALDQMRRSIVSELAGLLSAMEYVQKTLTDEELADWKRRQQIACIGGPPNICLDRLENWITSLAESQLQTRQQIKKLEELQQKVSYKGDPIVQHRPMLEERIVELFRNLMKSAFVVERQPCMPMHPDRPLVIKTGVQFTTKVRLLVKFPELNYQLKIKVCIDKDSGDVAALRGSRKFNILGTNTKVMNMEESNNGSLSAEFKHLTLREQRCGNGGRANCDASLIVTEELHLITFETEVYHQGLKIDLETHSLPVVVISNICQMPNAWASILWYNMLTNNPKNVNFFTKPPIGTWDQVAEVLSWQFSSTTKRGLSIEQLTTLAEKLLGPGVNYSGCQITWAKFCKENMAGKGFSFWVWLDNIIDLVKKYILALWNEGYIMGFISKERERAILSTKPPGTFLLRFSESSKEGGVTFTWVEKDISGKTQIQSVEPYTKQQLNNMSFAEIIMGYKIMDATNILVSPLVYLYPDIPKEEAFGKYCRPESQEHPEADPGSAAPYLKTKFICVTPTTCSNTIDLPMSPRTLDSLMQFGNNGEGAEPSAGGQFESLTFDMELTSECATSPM
Chain of Paired box protein Pax-6 (Homo sapiens) (P26367 whole entry, looked up): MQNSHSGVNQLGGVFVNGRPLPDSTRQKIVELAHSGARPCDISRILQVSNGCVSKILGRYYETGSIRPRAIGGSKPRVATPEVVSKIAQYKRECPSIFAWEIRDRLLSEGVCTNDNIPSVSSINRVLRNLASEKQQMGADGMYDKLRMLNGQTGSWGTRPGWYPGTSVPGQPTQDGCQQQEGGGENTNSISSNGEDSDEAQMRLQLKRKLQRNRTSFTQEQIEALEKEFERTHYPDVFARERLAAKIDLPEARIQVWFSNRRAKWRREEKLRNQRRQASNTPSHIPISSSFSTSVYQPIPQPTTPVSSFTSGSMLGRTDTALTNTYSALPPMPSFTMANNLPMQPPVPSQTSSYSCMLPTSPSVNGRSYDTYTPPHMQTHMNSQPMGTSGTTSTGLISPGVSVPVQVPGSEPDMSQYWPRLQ
Chain of Heat shock factor protein 1 (Homo sapiens) (Q00613 whole entry, looked up, the tested form may be a part): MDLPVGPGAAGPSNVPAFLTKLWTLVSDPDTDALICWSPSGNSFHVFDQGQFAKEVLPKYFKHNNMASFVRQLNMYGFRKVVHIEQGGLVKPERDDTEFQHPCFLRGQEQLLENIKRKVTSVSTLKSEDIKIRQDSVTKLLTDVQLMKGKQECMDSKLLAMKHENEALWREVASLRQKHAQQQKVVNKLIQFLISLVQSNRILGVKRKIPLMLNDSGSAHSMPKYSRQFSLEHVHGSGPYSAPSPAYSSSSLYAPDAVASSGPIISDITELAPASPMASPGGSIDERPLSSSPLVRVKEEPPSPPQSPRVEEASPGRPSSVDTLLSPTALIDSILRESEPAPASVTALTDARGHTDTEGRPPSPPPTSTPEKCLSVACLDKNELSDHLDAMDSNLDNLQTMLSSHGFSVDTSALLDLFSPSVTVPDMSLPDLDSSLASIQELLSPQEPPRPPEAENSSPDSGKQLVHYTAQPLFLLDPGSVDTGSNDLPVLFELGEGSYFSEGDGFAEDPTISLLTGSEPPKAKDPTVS

The AC50 is the midpoint of the concentration-response curve, whichever way the signal moves. For `CCCO`, the outcome in experiment [1], in experiment [2], in [3], in experiment [4], in [5] and in experiment [6] was inactive. Further, the compound was called inactive in experiment [7], in [8], in experiment [10], in experiment [11], in [12] and in experiment [13]. Moreover, the compound was called inactive in experiment [14], in experiment [15] and in experiment [16]. In addition, the AC50 in experiment [9] was 85.4 µM (active).

For the compound `C1COCO1`, the result in [1], in experiment [2], in experiment [17], in experiment [3], in experiment [4] and in [6] was inactive. Further, the compound was called inactive in experiment [7], in experiment [8], in experiment [18], in [19], in experiment [9] and in experiment [12]. Further, the result in experiment [13] and in experiment [16] was inactive.

In the case of `CC(C)N1C(=O)c2ccccc2C1=O`, the outcome in experiment [1], in experiment [17], in [3], in experiment [4], in experiment [5] and in experiment [6] was inactive. The compound was called inactive in [7], in [8], in experiment [18], in [19], in experiment [10] and in [11]. Besides, the call in experiment [12], in experiment [14], in experiment [15] and in experiment [16] was inactive. For the same compound, the AC50 in experiment [9] was 37.2 µM (active).

As to `CCCC1CCC(=O)CC1`, the compound was called inactive in [1], in [2], in experiment [3], in [4], in experiment [5] and in experiment [6]. In addition, the compound was classed as inactive in [7], in experiment [8], in [18], in [19], in experiment [11] and in experiment [12]. Besides, the compound was classed as inactive in experiment [13], in [14], in [15] and in experiment [16]. Also, the AC50 in experiment [9] was 27.6 µM (active).

For the compound `CCCc1ccc(N)cc1`, the call in [1], in experiment [17], in experiment [3], in experiment [4], in experiment [5] and in experiment [6] was inactive. Moreover, the result in experiment [7], in experiment [8], in [18], in experiment [19], in [9] and in experiment [10] was inactive. The compound was classed as inactive in [11], in experiment [12], in [13], in [14], in experiment [15] and in experiment [16].

Take `CC(CCO)CC(C)(C)C` (centres undefined): the outcome in [1], in [2], in experiment [17], in experiment [3], in [4] and in experiment [6] was inactive. The outcome in experiment [7], in experiment [8], in experiment [19], in [9], in experiment [11] and in [12] was inactive. The compound was called inactive in [13], in experiment [15] and in experiment [16].

`CC(C)(C)C1CCC(O)CC1` (centres undefined): the outcome in [1], in [2], in [17], in [3], in [4] and in experiment [6] was inactive. For the same compound, the result in experiment [7], in experiment [8], in experiment [19], in [9], in [10] and in [11] was inactive. Also, the call in experiment [12], in [13], in experiment [14], in experiment [15] and in experiment [16] was inactive.

Turning to `CC/C=C\C#N`, the result in experiment [1], in [2], in [17], in [3], in experiment [4] and in [6] was inactive. Further, the call in experiment [7], in experiment [8], in experiment [18], in experiment [19], in experiment [9] and in experiment [11] was inactive. The result in experiment [12], in experiment [13], in experiment [14], in [15] and in experiment [16] was inactive.

Turning to `CC(O)CNCC(C)O` (centres undefined), the call in experiment [1], in [17], in experiment [3], in [4], in [5] and in experiment [6] was inactive. The compound was classed as inactive in [7], in experiment [8], in [18], in experiment [19], in experiment [9] and in experiment [10]. The result in experiment [11], in experiment [12], in experiment [13], in experiment [14], in experiment [15] and in [16] was inactive.
